Consider seven compounds from PubChem BioAssay (NCATS).

Assay [1] can be described thus: qHTS assay for small molecule agonists of retinoid X receptor alpha signaling (AID 588544; calls by dose curve;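 for activation: 0% = DMSO basal wells and 100% = reference agonist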). To be noted: HEK293T RXRa-UAS-bla, beta-lactamase reporter, 18 h; 530 nm emission. (Quantitative high-throughput screening tests each substance at several concentrations.)
Assay [2] has as its target Retinoic acid receptor RXR-alpha (Homo sapiens) (UniProt P19793). The description is as above. To be noted: HEK293T RXRa-UAS-bla, beta-lactamase reporter, 18 h; series mostly up to 76.7 µM.
The target in assay [3] is Thyroid hormone receptor beta (Homo sapiens) (UniProt P10828). Kind of assay: qHTS assay for small molecule agonists of thyroid hormone receptor beta signaling (AID 588545; calls by dose curve;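 note: 0% = DMSO only and 100% = 10 nM T3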). The note with it: TR-UAS-bla GripTite HEK 293, beta-lactamase ratio, agonist mode, 18 h, percent of T3 response, DMSO as zero; series mostly up to 76.7 µM. In outline:
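TR-UAS-bla-GripTite HEK 293 cells in medium with 2% charcoal/dextran FBS, 0.1 mM NEAA and 1 mM sodium pyruvate were treated with titrated compounds for 18 hrs at 37 C. Beta-lactamase reporter was read with CCF4 dye (ex 405, em 460/530 nm); EC50 from Hill fits.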

A short description of assay [4]: qHTS assay for small molecule antagonists of retinoid X receptor alpha signaling (AID 588546; active = well fitted inhibition curve with a large enough effect in the signal ratio, with a control signal flat, not every such curve was filed as active; the % refers to the signal ratio;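 note: cells stimulated with 9-cis-retinoic acid as agonist; % is set by controls: 0 for no effect and ±100 for the full control effect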). The note with it: HEK293T RXRa-UAS-bla, beta-lactamase ratio, antagonist mode; measured here: W530 green channel, cytotoxicity proxy. In outline:
(§1)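 Beta-lactamase reporter inhibition, read as CCF4 fluorescence ratio (ex 405, em 460/530 nm) after 2 h at RT. HEK293T UAS-bla cells, 2500/well, were stimulated with 9-cis-RA at 500 or 100 nM final alongside test compound for 18 h at 37 C.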

The target in assay [5] is Voltage-gated inwardly rectifying potassium channel KCNH2 (Homo sapiens) (UniProt Q12809). The assay is described as follows: qHTS Assay for Small Molecule Inhibitors of the Human hERG Channel Activity (AID 588834).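 Note: top concentration of the series differs between compounds; % is set by controls: 0 for no effect and ±100 for the full control effect; lower thallium flux fluorescence means stronger hERG block; nearly all actives have a fitted effect of over 50% in size.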 The note with it: U2OS BacMam hERG, FluxOR thallium flux fluorescence; series mostly up to 92.2 µM. In outline: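 In hERG-transduced U2OS cells, dye-loaded for 1 hr at room temperature in dark, test compounds incubated 10 min at 37 °C before thallium stimulation. AC50 values derived by Hill modelling of concentration-response.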
Voltage-gated inwardly rectifying potassium channel KCNH2 (Homo sapiens), sequence (Q12809 whole entry, looked up): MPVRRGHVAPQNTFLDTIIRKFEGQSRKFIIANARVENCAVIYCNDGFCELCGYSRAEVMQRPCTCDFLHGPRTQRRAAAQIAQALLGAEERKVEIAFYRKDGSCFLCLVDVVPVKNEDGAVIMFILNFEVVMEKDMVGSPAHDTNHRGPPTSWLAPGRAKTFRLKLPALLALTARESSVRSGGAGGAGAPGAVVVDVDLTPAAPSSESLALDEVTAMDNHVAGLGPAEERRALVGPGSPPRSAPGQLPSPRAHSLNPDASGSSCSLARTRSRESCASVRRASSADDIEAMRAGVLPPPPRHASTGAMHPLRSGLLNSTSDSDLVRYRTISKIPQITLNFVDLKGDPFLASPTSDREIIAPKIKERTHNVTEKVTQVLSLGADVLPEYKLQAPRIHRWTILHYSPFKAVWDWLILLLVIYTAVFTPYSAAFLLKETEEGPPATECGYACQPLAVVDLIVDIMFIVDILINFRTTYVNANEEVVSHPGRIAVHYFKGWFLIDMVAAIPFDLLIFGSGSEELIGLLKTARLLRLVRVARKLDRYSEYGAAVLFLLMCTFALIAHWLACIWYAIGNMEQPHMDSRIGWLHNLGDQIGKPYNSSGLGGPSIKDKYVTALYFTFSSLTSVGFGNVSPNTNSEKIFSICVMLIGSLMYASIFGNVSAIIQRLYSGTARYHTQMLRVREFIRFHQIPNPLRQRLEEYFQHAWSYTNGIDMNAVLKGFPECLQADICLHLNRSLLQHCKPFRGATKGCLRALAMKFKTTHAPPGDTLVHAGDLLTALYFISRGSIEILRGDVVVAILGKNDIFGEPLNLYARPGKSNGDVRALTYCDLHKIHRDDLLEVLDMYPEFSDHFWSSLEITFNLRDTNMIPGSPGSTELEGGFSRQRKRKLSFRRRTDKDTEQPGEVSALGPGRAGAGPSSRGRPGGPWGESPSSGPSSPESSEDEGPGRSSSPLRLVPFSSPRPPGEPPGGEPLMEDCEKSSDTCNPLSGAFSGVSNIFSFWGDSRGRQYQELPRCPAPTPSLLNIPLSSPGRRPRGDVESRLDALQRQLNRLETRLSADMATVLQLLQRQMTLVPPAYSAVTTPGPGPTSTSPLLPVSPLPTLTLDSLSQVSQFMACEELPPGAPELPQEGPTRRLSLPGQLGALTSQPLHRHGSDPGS

A short description of assay [6]: qHTS assay for small molecule activators of the p53 signaling pathway (AID 651743; active = well fitted activation curve with a large enough effect in the signal ratio, not every such curve was filed as active; the % refers to the signal ratio; note: % of control where 0% means no effect). To be noted: HCT-116 p53RE-bla, beta-lactamase FRET ratio, 16 h; stronger effect = higher value. In outline:
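Following 16 hours of compound exposure at 37 C, HCT-116 cells bearing the p53RE-bla reporter were loaded with LiveBLAzer B/G FRET substrate for 2 hours at room temperature and fluorescence intensity was recorded.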

The nature of assay [7]: qHTS assay for small molecule activators of the nuclear factor-kappa B (NF-kB) signaling pathway (AID 651749; active = well fitted activation curve with a large enough effect in the signal ratio; the % refers to the signal ratio; note: % of control where 0% means no effect). To be noted: NF-kB-bla ME-180 cells, beta-lactamase FRET ratio, 16 h; stronger effect = higher value. In outline: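 In this qHTS format, compounds acting as activators increase NF-kB-driven beta-lactamase in ME-180 cells, measured as disrupted FRET after 16 hr exposure at 37C and 5% CO2.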

Assay [8] in a line: qHTS assay for small molecule disruptors of the mitochondrial membrane potential - 1 hr assay (AID 651754; calls by dose curve; note: % is set by controls: 0 for no effect and ±100 for the full control effect; nearly all actives have a fitted effect of over 35% in size). The note with it: series mostly up to 92.2 µM. In outline: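 Mitochondrial potential in living HepG2 cells after 1 hr compound treatment at 37C was read with Mito-MPS dye added for a further 30 min. Red aggregate and green monomer fluorescence were measured; loss of potential leaves dye as cytoplasmic monomers.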

Assay [9] in a line: qHTS assay for small molecule disruptors of the mitochondrial membrane potential - 5 hr assay (AID 651755; calls by dose curve; note: % is set by controls: 0 for no effect and ±100 for the full control effect; nearly all actives have a fitted effect of over 40% in size). The note with it: JC-1-type ratio dye; series mostly up to 92.2 µM. In outline:
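Read-out: ratiometric Mito-MPS fluorescence, green monomer (ex 490/em 535) vs red mitochondrial aggregate (ex 540/em 590). HepG2 cells treated 5 hr at 37C before 30 min dye loading.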

Assay [10] deals with Tumor necrosis factor (Homo sapiens) (UniProt P01375). Kind of assay: qHTS assay to identify small molecules that stimulate Tumor Necrosis Factor-alpha (TNF-alpha) secretion (AID 651757; active = well fitted curve in the direction sought with a large enough effect in the signal ratio; the % refers to the signal ratio; note: 0% is about no effect). To be noted: Human cells, HTRF 665/615 ratio; series mostly up to 92.2 µM. In outline:
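Secreted TNF-alpha quantified by TR-FRET sandwich of two labeled anti-TNF-alpha antibodies, incubated 3 hr at room temperature. Preceded by 17 hr, 37 C compound treatment of THP-1 cells at 3000 cells/well.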

The nature of assay [11]: qHTS assay for environmental chemicals that activate the Aryl hydrocarbon Receptor (AhR) signaling pathway (AID 651777). Note: % of control where 0% means no effect; nearly all actives have a fitted effect of over 15% in size. To be noted: 1A2-DRE human hepatoma cells, luciferase, 24 h; activation: stronger effect = higher value. In outline:
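Stable CYP1A2 promoter/DRE-luciferase human hepatoma line treated 24 hr; One-Glo luminescence, 30 min RT.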

Assay [12] concerns the target Peroxisome proliferator-activated receptor alpha (Homo sapiens) (UniProt Q07869). Kind of assay: qHTS assay for small molecule agonists of the peroxisome proliferator-activated receptor alpha (PPARalpha) signaling pathway (AID 651778). Note: % of control where 0% means no effect. To be noted: PathHunter PPARalpha complementation, chemiluminescence, 6 h; stronger effect = higher value. In outline:
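Enzyme-fragment complementation assay in which ligand-bound PPARalpha translocates and forms an active enzyme that generates chemiluminescence. Cells were plated overnight, exposed to compound for 6 hr at 37 C, and then given detection reagent for 60 min at room temperature.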

Assay [13] concerns the target Nuclear receptor ROR-gamma (Homo sapiens) (UniProt P51449). Kind of assay: qHTS assay for small molecule antagonists of the retinoid-related orphan receptor gamma (ROR-gamma) signaling pathway (AID 651802).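 Note: luciferase reporter luminescence driven by ROR response element; % is set by controls: 0 for no effect and ±100 for the full control effect; nearly all actives have a fitted effect of over 60% in size.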 To be noted: ROR-gamma antagonist cell reporter assay; series mostly up to 92.2 µM. In outline:
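Luminescence (One-Glo, 30 min RT) measured 16 h after compound addition and doxycycline induction at 37C. Reporter: RORE-luciferase under TET-inducible ROR-gamma in CHO cells.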

Assay [14] is described as follows: qHTS assay for small molecule agonists of the antioxidant response element (ARE) signaling pathway measured by Nrf2-dependant transcriptional activity (AID 720636; active = well fitted curve in the direction sought with a large enough effect in the repeat runs; an effect the other way counts as inactive or inconclusive;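 note: HepG2 cells with an ARE-driven luciferase reporter; % of control where 0% means no effect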). The note with it: ARE-luc HepG2, Nrf2 luciferase reporter, 16 h; series mostly up to 92.4 µM. In outline:
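Reporter gene assay, HepG2 ARE-luc: 16 hr compound, 37 C, 5% CO2; read-out luciferase luminescence.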

Assay [15] can be described thus: qHTS assay for small molecule antagonists of the retinoid-related orphan receptor gamma (ROR-gamma) signaling pathway - cell viability counter screen (AID 720652; active = well fitted curve in the direction sought with a large enough effect in the repeat runs; an effect the other way counts as inactive or inconclusive;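 note: compound exposure lasted 16 hr before ATP read; % is set by controls: 0 for no effect and ±100 for the full control effect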). To be noted: RORgamma reporter cell line viability counter screen; series mostly up to 92.2 µM. In outline: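 Cytotoxicity counter screen: intracellular ATP (CellTiter-Glo luminescence) measured in the doxycycline-induced CHO RORE-luciferase reporter line after 16 hr compound exposure at 37 C, 5% CO2.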

A short description of assay [16]: qHTS assay for small molecule agonists of the antioxidant response element (ARE) signaling pathway measured by Nrf2-dependant transcriptional activity - cell viability counter screen (AID 720653; active = well fitted curve in the direction sought with a large enough effect in the repeat runs; an effect the other way counts as inactive or inconclusive; note: % is set by controls: 0 for no effect and ±100 for the full control effect). The note with it: ARE-bla HepG2 viability, CellTiter-Glo ATP luminescence, 16 h; stronger effect = lower value. In outline: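 ARE-bla HepG2 cells treated with compounds for 16 h at 37C; this counter screen measures viability as intracellular ATP by CellTiter-Glo luminescence after 30 min at room temperature.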

Assay [17] deals with Retinoic acid receptor RXR-alpha (Homo sapiens) (UniProt P19793). The assay is described as follows: qHTS assay for small molecule antagonists of retinoid X receptor alpha signaling (AID 588546).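 Note: cells stimulated with 9-cis-retinoic acid as agonist; % is set by controls: 0 for no effect and ±100 for the full control effect.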 The note with it: HEK293T RXRa-UAS-bla, beta-lactamase ratio, antagonist mode. In outline: as §1
Retinoic acid receptor RXR-alpha (Homo sapiens), sequence (P19793 whole entry, looked up): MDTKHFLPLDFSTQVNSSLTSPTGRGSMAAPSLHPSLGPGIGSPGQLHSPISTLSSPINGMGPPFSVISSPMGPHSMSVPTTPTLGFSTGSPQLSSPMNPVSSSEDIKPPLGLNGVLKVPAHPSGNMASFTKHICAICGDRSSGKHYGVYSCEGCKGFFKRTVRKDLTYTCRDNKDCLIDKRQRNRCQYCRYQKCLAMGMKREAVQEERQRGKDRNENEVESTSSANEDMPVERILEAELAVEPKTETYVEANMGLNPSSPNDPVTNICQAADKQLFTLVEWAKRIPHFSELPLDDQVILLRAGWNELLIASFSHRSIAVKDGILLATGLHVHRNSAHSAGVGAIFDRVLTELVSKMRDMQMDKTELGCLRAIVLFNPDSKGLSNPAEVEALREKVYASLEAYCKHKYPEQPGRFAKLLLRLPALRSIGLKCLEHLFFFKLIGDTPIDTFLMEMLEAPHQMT
Assay [18] has as its target Thyroid hormone receptor beta (Homo sapiens) (UniProt P10828). Kind of assay: qHTS assay for small molecule antagonists of thyroid hormone receptor beta signaling (AID 588547; active = well fitted inhibition curve with a large enough effect in the signal ratio, with a control signal flat, not every such curve was filed as active; the % refers to the signal ratio). To be noted: TR-UAS-bla HEK293, beta-lactamase ratio, antagonist mode, 18 h. In outline:
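TR-UAS-bla GripTite HEK293 cells in 2% charcoal/dextran FBS medium; compounds 0.59 nM to 92 uM with T3 at 0.4nM final, 18 h at 37 C. Beta-lactamase read by CCF4 fluorescence (460/530 nm); Hill fits gave IC50 and efficacy.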

Assay [19] is described as follows: qHTS assay for small molecule agonists of the antioxidant response element (ARE) signaling pathway (AID 651741; active = well fitted activation curve with a large enough effect in the signal ratio; the % refers to the signal ratio; note: % of control where 0% means no effect). The note with it: HepG2 ARE-bla reporter, beta-lactamase FRET ratio, 16 h; series mostly up to 96 µM. In outline: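 Stably integrated ARE-beta-lactamase reporter HepG2 cells; 16 h compound incubation, 37 C; LiveBLAzer FRET substrate 2 h at room temperature; fluorescence intensity.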

A short description of assay [20]: qHTS assay to identify small molecules that stimulate interleukin-8 (IL-8) secretion (AID 651758; active = well fitted activation curve with a large enough effect in the signal ratio; the % refers to the signal ratio; note: 0% is about no effect). The note with it: HTRF ratio (665/615); series mostly up to 92.2 µM. In outline:
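Compounds are added to THP-1 cells (2000 per well) and left 16 hrs at 37 C. A labeled anti-IL-8 antibody pair is then added, and IL-8 secretion is measured by time-resolved FRET after 1-3 hrs at room temperature.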

Records with an inconclusive call do not appear. Activity calls are given as the source filed them. Unless noted, calls come from the whole dose curve; as a rule, active = well fitted curve in the direction sought with a large enough effect; inconclusive = small, poorly fitted or top-dose-only effect, or another doubt; inactive = no such curve, though single readings can be large; an effect the other way counts as inactive or inconclusive.

Thyroid hormone receptor beta (Homo sapiens), sequence (P10828 whole entry, looked up): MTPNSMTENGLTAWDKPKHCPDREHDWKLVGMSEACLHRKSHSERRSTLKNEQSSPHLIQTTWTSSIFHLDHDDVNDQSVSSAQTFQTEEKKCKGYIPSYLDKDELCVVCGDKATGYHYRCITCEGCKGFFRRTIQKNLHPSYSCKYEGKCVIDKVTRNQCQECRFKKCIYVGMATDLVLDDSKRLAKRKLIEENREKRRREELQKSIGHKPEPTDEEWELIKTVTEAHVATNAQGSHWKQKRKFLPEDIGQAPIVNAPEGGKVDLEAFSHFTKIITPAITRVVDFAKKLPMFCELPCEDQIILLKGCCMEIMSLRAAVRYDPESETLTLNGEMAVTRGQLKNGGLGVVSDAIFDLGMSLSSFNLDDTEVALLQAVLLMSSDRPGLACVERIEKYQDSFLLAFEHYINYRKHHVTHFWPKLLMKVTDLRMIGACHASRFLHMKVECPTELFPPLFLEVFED
Tumor necrosis factor (Homo sapiens), sequence (P01375 whole entry, looked up): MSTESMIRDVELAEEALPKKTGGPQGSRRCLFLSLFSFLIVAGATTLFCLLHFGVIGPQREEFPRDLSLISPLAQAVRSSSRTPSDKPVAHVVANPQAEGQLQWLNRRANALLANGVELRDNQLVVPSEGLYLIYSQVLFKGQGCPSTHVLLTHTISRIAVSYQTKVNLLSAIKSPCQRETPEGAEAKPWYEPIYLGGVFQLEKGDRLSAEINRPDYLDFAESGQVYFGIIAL
Nuclear receptor ROR-gamma (Homo sapiens), sequence (P51449 whole entry, looked up): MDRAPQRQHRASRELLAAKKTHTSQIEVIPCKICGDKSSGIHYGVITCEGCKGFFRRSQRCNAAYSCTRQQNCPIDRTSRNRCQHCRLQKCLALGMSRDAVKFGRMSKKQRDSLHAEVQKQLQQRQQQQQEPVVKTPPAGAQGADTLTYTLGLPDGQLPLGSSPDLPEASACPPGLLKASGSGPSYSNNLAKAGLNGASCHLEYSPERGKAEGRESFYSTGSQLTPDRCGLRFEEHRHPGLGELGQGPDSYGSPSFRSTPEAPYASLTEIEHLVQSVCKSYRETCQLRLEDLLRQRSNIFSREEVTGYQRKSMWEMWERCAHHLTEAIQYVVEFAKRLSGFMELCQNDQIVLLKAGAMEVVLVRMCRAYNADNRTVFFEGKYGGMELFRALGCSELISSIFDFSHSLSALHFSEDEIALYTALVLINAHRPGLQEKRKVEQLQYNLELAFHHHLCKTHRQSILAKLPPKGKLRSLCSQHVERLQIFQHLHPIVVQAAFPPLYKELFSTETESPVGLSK
Peroxisome proliferator-activated receptor alpha (Homo sapiens), sequence (Q07869 whole entry, looked up, the tested form may be a part): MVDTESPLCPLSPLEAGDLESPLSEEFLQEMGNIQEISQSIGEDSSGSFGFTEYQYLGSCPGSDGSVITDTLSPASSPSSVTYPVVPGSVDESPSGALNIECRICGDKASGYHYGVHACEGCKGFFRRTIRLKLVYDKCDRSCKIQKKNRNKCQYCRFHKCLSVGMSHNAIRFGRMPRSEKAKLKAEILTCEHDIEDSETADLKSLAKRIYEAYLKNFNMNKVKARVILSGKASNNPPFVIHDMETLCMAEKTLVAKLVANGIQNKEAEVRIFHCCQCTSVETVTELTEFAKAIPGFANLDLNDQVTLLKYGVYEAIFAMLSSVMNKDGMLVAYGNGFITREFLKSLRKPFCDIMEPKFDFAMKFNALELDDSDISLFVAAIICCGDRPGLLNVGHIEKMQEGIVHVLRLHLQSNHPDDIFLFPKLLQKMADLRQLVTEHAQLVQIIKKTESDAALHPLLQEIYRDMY

Take `CCOc1cccc(N)c1`: the max response in assay [1] is -8.66%; in [4], 5.53%; in assay [12], 0.865% (inactive). Besides, the compound was classed as inactive in [2], in assay [3] and in assay [14]. Besides, the Potency entry in assay [5], in [8], in [9], in [10], in [13] and in assay [15] was “inactive” each time. Moreover, the activation in [6] is 0.42% (inactive); in assay [7], -0.866% (inactive); in assay [11] it was 1.67% (inactive).

Take `C=C(C)C(=O)OCCCCCC`: the results for the max response in [1], in assay [12] and in assay [16] were -12.9%, -8.01% (inactive) and -4.89% (inactive), respectively. In addition, the result in assay [2] and in assay [3] was inactive. Also, the Potency result in assay [5], in assay [8], in assay [9], in assay [10], in [13] and in assay [15] was “inactive” throughout. For the same compound, the activation was -0.374% (inactive) in assay [6] and 0.571% (inactive) in assay [7].

With `CCCCCCCCC`, the max response was -5.14% in [1], -11.2% in assay [4], 0.715% (inactive) in assay [17] and -0.317% (inactive) in assay [12]. Also, the compound was classed as inactive in assay [2]. For the same compound, the activity change % (negative = inhibition) in [18] was 13.2% (inactive). In addition, the Potency entry in [5], in [19], in assay [8], in assay [9], in [10] and in [20] was “inactive” throughout. For the same compound, the Potency entry in assay [13] and in assay [15] was “inactive” each time. Also, the activation in assay [6] is -1.85% (inactive); in assay [7], 0.37% (inactive); in assay [11], 0.0249% (inactive).

In the case of `Cc1ccc2ccccc2c1[N+](=O)[O-]`, the max response in assay [1] was -7.86%; in [4] it was 0.642%; in assay [17], 2.75% (inactive); in [12], 5.72% (inactive); in assay [16], 14.1% (inactive). The compound was called inactive in [2] and in assay [14]. In addition, in assay [18], the activity change % (negative = inhibition) was -6.91% (inactive). Also, the Potency entry in assay [5], in [8], in assay [9], in assay [10], in assay [20] and in assay [13] was “inactive” throughout. For the same compound, the results for the activation in assay [7] and in assay [11] were 0.793% (inactive) and 1.24% (inactive), respectively.

On to `Cc1ccc(N(C)C)cc1`, for which the max response was 5.65% in [1], -1.89% in assay [4], 25.4% (inactive) in assay [17] and 2.84% (inactive) in assay [12]. Besides, the call in assay [2] and in [14] was inactive. The activity change % (negative = inhibition) in assay [18] was 13.9% (inactive). The Potency result in assay [5], in [19], in assay [8], in assay [9], in assay [10] and in assay [20] was “inactive” in each case. Also, the Potency entry in assay [15] is “inactive”. Further, the activation was -2.63% (inactive) in [6], -0.0617% (inactive) in assay [7] and 6.07% (inactive) in assay [11].

On to `CC(O)CC(C)O` (stereo not given), for which the max response in assay [1] was -6.63%; in assay [4] it was 14.5%; in [17], 3.51% (inactive); in [12], -0.949% (inactive); in assay [16], -7.28% (inactive). The outcome in [2] and in assay [14] was inactive. In [18], the activity change % (negative = inhibition) was -2.07% (inactive). Besides, the Potency entry in assay [5], in assay [19], in assay [9], in assay [10], in assay [13] and in [15] was “inactive” throughout. The activation in assay [7] is -0.133% (inactive); in assay [11], -0.953% (inactive).

As for `O=[N+]([O-])c1ccc(Cl)cc1Cl`, the max response is -6.43% in assay [1], -4.28% in [4], -1.04% (inactive) in assay [12] and -19.5% (inactive) in assay [16]. The outcome in [2], in assay [3] and in [14] was inactive. Besides, the activity change % (negative = inhibition) in assay [18] is 17.6% (inactive). Also, the Potency result in assay [5], in assay [8], in [9], in [10], in [13] and in assay [15] was “inactive” each time. Further, the activation in assay [7] is 0.0961% (inactive); in assay [11], -1.71% (inactive).
